Measured values taken from PubChem BioAssay (NCATS).
Results filed as inconclusive are left out. Calls of active or inactive are those of the source. Calls come from the whole dose curve; as a rule, active = well fitted inhibition curve with a large enough effect; inconclusive = small, poorly fitted or top-dose-only effect; inactive = no such curve, though single readings can be large or run the other way.

assay: Primary qHTS for inhibitors of La Crosse Virus (LACV) - induced cell death in SH-SY5Y cells (AID 1508616); conditions: SH-SY5Y LACV cytopathicity rescue, ATP luminescence, 6 d; series mostly up to 4.29 µM;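 note: top concentration of the series differs between compounds; higher means more rescue of cells from virus-induced death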
From the text: Assay Provider: Karin Peterson Ph.D.
National Institute of Allergy and Infection Diseases, National Institute of Health
La Crosse Virus (LACV) is a California serogroup mosquito-borne arbovirus, family Peribunyaviridae, which is an endemic pathogen in North America and can induce a rare, life-threatening neurological disease in children. LACV was first isolated in the early 1960s, from a summer "rural encephalitis" case in La Crosse, Wisconsin, USA. Since then, LACV encephalitis cases have been found in more than twenty states, with most cases in the Mississippi and Ohio River basins. The life cycle of LACV is maintained between the vector, the eastern tree-hole mosquito Aedes triseriatus, and vertebrate hosts including eastern gray squirrels (Sciurus carolinensis) and chipmunks (Tamiasstriatus grinseus). […] Most LACV infections in humans are asymptomatic or induce mild clinical symptoms of fever, headache, lethargy and vomiting. However, in some cases LACV can cause severe neuroinvasive disease, including encephalitis, meningitis, and meningoencephalitis, requiring hospitalization. To date, there is neither a licensed vaccine nor a Food and Drug Administration (FDA) approved antiviral therapy available to prevent or treat LACV encephalitis. The primary treatment for viral encephalitis is palliative care due to the lack of therapeutics. In the current study, we conducted a screen of 4,096 FDA approved and bioactive small molecules against LACV, by screening for rescue of LACV-induced cell death in SH-SY5Y cells.
LACV-induced cytopathicity assay
SEQUENCE No. (1,2, 3, etc.); […] (e.g., Cells, Incubation, Reagent, etc.); VALUE and DESCRIPTION.
1. Reagent; 2 uL; Cell solution.
3. Compounds; 23nL; Compound library
4. Reagent; 12 uL; LACV virus
6. Reagent; 24 uL; ATPLite (PerkinElmer)
7. Time; 5 min; Room temperature
8. Detection; Luminescence; View
NOTES (numbers refer to sequence above)
1. Seed 6000 SH-SY5Y cells (ATCC CRL-2266) in 2 microL/well media (DMEM/F12 10% FBS, 1x L-Glutamine, 1x Pyruvate, 1x NEAA, 1x Pen/Strep) in 384-well assay plates (tissue culture treated, white, solid bottom).
2. Incubate at 37 degrees C with 5% CO2 for 24 hr.
3. Dispense 23 nL/well compounds in DMSO via pin transfer.
4. Dispense 12 microL/well of LACV (LACV/human/1978) in media at 0.01 MOI.
5. Incubate at for 6 days at 37C 5% CO2
6. Dispense 24 microL/well of ATPLite 1step Luminescence assay system (PerkinElmer).
7. Incubate for 5 min at room temperature.
8. Read luminescence signal (Viewlux plate reader, PerkinElmer). Data was normalized with DMSO control wells containing LACV as 0%, and DMSO control wells without virus as 100%.

| Compound | outcome |
| --- | --- |
| CN(C)C(=O)Oc1cc(OC(=O)N(C)C)cc(C(O)CNC(C)(C)C)c1 (stereo not given) | inactive |
| CN1[C@@H]2CC[C@H]1CC(OC(=O)c1cc(Cl)cc(Cl)c1)C2 (stereo not given in full) | inactive |
| CCN(CC)C(C)C(=O)c1ccccc1 (stereo not given) | inactive |
| CN1CCC(N(Cc2ccccc2)c2ccccc2)CC1 | inactive |
| COc1ccc(OC)c(CC(C)N)c1 (stereo not given) | inactive |
| C[C@@H]1CN(C2CCC(C#N)(c3ccc(F)cc3)CC2)CC[C@]1(C(=O)O)c1ccccc1 (stereo not given in full) | inactive |
| Nc1ccccc1C(=O)OCC(O)CO (stereo not given) | inactive |
| CCOP(=S)(OCC)O/N=C(\C#N)c1ccccc1 | inactive |
| C[C@H](N)[C@H](O)c1ccc(O)c(O)c1 | inactive |
| CCCOC(=O)Cc1ccc(OCC(=O)N(CC)CC)c(OC)c1 | inactive |
| C[C@]12Cc3nonc3C[C@@H]1CC[C@@H]1[C@@H]2CC[C@@]2(C)[C@H]1CC[C@]2(C)O | inactive |
| Oc1ccc2[nH]cc(CCCCN3CC=C(c4ccccc4)CC3)c2c1 | inactive |
| CC[C@]1(O)CC[C@H]2[C@@H]3CCC4=CCCC[C@@H]4[C@H]3CC[C@@]21C | inactive |
| CC(C(O)c1ccccc1)N(C)C/C=C/c1ccccc1 (stereo not given) | inactive |
| Oc1c(Br)cc(Br)cc1Br | inactive |
| Cc1cccc(Cc2cnc[nH]2)c1C | inactive |
| CN1C[C@@H](NS(=O)(=O)N(C)C)C[C@@H]2c3cccc4c3c(cn4C)C[C@H]21 | inactive |
| OC(c1ccccc1)(c1ccccc1)C1CCNCC1 | inactive |
| CNC(=O)Oc1cccc2ccccc12 | inactive |
| C[C@@H]1C[C@@H]([C@H](O)CC2CC(=O)NC(=O)C2)C(=O)[C@@H](C)C1 | inactive |

| Compound | outcome |
| --- | --- |
| CCCCCCCCC(=O)NCc1ccc(O)c(OC)c1 | inactive |
| CC(C)[N+](C)(CCC(C(N)=O)(c1ccccc1)c1ccccc1)C(C)C | inactive |
| COc1cc(CC#N)cc(OC)c1OC | inactive |
| COc1ccc2c(C(=O)c3ccc(Cl)cc3)c(C)n(CC(=O)O)c2c1 | inactive |
| COc1cc(C[C@@H](C)N)c(OC)cc1C | inactive |
| O=C1NCN(c2ccccc2)C12CCN(CCCOc1ccc(F)cc1)CC2 | inactive |
| Clc1ccc(CO/N=C(\Cn2ccnc2)c2ccc(Cl)cc2Cl)c(Cl)c1 | inactive |
| COc1cc(CC(C)N)c(OC)cc1Br (stereo not given) | inactive |
| OC(O)C(Cl)(Cl)Cl | inactive |
| C[N+](C)(C)CCOC(=O)C(O)(c1ccccc1)c1ccccc1 | inactive |
| NC(=O)CN1CCCC1=O | inactive |
| CCC(OC(C)=O)C(CC(C)NC)(c1ccccc1)c1ccccc1 (stereo not given) | inactive |
| CC(C)C(Br)C(=O)NC(N)=O (stereo not given) | inactive |
| O=c1n(Cl)c(=O)n(Cl)c(=O)n1Cl | inactive |
| O=C(N[C@@H]1N=C(c2ccccc2F)c2cccc3c2N(CC3)C1=O)c1cc2ccccc2[nH]1 | inactive |
| CN(C)CCc1c[nH]c2cccc(O)c12 | inactive |
| CCO[C@H]1O[C@@H]2OC3(C)CC[C@H]4[C@H](C)CC[C@@H]([C@H]1C)[C@@]24OO3 | inactive |
| O=c1[nH]c2cc(Cl)ccc2n1C1CCNCC1 | inactive |
| C1CN2CCC1CC2 | inactive |
| ClCc1cccc(Cl)c1 | inactive |
